Measured values from ChEMBL document CHEMBL4513216, “Probing the Open Global Health Chemical Diversity Library for Multistage-Active Starting Points for Next-Generation Antimalarials” (ACS Infect Dis, 2020).
In all, about 68,000 compounds went through this assay and about 2,700 (4%) showed an effect of 50% or more. The entries come from a sample that favours strong results as a whole.

These compounds were tested on Plasmodium berghei (assay: Screen against P. berghei liver stage (PbLuc), transformed with Luciferase, at 2uM). Settings: tested at 2 uM.
Format: functional, HepG2
`COc1ccc2nnc(CCC(=O)Nc3nc4c(s3)CCCCC4)n2n1` showed an INHIBITION of 48.59%.
Work on `CC(=O)N1CCCC(C(=O)NCCc2ccc(F)c(Br)c2)C1` (stereo not drawn) yielded an INHIBITION of 63.17%.
Compound `Cc1ccc(CNC(=O)Cn2c(=O)c3cccnc3n2C)cc1F` has an INHIBITION of 16.93%.
`CC(C)c1nn(C)c(N(C)C)c1CNCC(O)c1ccccc1` (stereo not drawn) was tested, and the INHIBITION was 35.65%.
`O=C(c1cc(-c2ccc(O)cc2)n[nH]1)N1CCCC1c1cccnc1` (stereo not drawn) was tested, and the INHIBITION was 35.01%.
For `CCNC(=O)CNC(=O)c1nc(C2CC2)n(-c2ccccc2Cl)n1`, the INHIBITION was 13.01%.
`Cc1ccc(NC(=O)CNC(C)CN2CCOCC2)c(F)c1` (stereo not drawn) gave an INHIBITION of 21.24%.
`CCN1CCOC(CNCc2ccc(OCc3ccccn3)cc2)C1` (stereo not drawn) gave an INHIBITION of 50.75%.
For `Cc1csc2ncc(-c3ccnc(N4CCC[C@H](C(N)=O)C4)n3)c(=O)n12`, the INHIBITION was 43.16%.
For `Cc1cc(C(=O)N2CCC3(CC2)CN(CCN(C)C)C(=O)O3)nc(C)n1`, the INHIBITION was 59.03%.
`CN(C)S(=O)(=O)N1C[C@@H]2C[C@H](C(=O)NCc3ccccc3)[C@H](C1)O2` gave an INHIBITION of -32.96%.
For `Cc1ccc(NC(=O)C2=CN=S=N2)cc1`, the INHIBITION was 25.51%.
With `Cc1cccc(NC(=O)N(CCC(F)(F)F)C[C@H](O)CO)c1` the INHIBITION was -24.88%.
Compound `CC(CNC(=O)c1cnccn1)Oc1cccc(Br)c1` (stereo not drawn) has an INHIBITION of 30.75%.
In the case of `CCCC(=O)NCC(=O)NC(c1ccc(Cl)cc1)C(F)(F)F` (stereo not drawn), the INHIBITION is reported as 28.25%.
With `Cc1nc(-c2ccco2)ccc1C(=O)NCCCN1CCOCC1` the INHIBITION was -48.23%.
`CNC(=O)C1(c2cnccn2)CCCN1C(=O)c1ccccn1` (stereo not drawn) showed an INHIBITION of -3.55%.
For `CC(Oc1cc(Cl)cc(Cl)c1)C(=O)NCCS(N)(=O)=O` (stereo not drawn), the INHIBITION was -10.59%.
For `O=C(c1ccncc1F)N1CCc2ncnc(C3CC3)c2CC1`, the INHIBITION was 21.67%.
`Cc1ccc(C(=O)NCCNC(=O)c2cncnc2C)cc1F` showed an INHIBITION of -9.98%.
For `Cc1ccccc1C(=O)NCCCN1CCc2ccccc2C1`, the INHIBITION was -13.46%.
`CCC1CCCCN1C(=O)c1ccnc(N(C)C)c1` (stereo not drawn) showed an INHIBITION of 16.84%.
With `CN(C)C(=O)CN1CCC2(C1)CN(CC1CCOC1)C2` (stereo not drawn) the INHIBITION was -54.01%.
`CC1(C)[C@@H]2CC=C(CN3CCCn4nc(C(=O)NCCO)cc4C3)[C@H]1C2` gave an INHIBITION of 53.17%.
For `CCn1cnnc1CNC(=O)c1cc(Cl)ccc1F`, the INHIBITION was 54.99%.
`O=C(c1ccc2nccnc2c1)N1CCN(CCO)[C@@H]2CS(=O)(=O)C[C@@H]21` gave an INHIBITION of 14.82%.
For `CN(C)C(=O)CO[C@@H]1CC[C@H]2[C@H]1OCCN2c1ncc(F)cn1`, the INHIBITION was 34.89%.
With `CCS(=O)(=O)N1CCC2(CCN(Cc3ccc(C)o3)C2)C1` (stereo not drawn) the INHIBITION was 9.53%.
Compound `NC(=O)c1ccc(OCCCN2C[C@H](C3CC3)[C@@H](N)C2)cc1` has an INHIBITION of 9.56%.
Work on `Cc1ccsc1C(=O)N1CCCN(Cc2cscn2)CC1` yielded an INHIBITION of 29.12%.
`O=C(O)CC(NC(=O)CCCc1cccs1)c1ccc(F)cc1` (stereo not drawn) showed an INHIBITION of 57.2%.
`O=c1cc(N2CCNCC2)cnn1Cc1noc(C2CCCC2)n1` gave an INHIBITION of 41.84%.
For `CC(C)NC(=O)N1CCOC2(CNC2)C1`, the INHIBITION was 44.13%.
Work on `Cc1ccc2c(n1)N(CCN(C)C)CCN(C(=O)c1cccs1)C2` yielded an INHIBITION of -29.61%.
For `Cc1cc(NCCO)nc(-c2ccccc2O)n1`, the INHIBITION was -4.81%.
`Cc1cnc2c(S(=O)(=O)NC3CCS(=O)(=O)C3)cccc2c1` (stereo not drawn) was tested, and the INHIBITION was -15.28%.
`CCS(=O)(=O)N1Cc2[nH]nc(COCc3cccnc3)c2C1` gave an INHIBITION of -2.81%.
Compound `CCc1nnc(C(C)N(C)Cc2c(C)nn(-c3ccccc3)c2C)o1` (stereo not drawn) has an INHIBITION of 63.1%.
`COc1cc(C)c(NC(=O)CCn2cccc2)cc1OC` gave an INHIBITION of 30.42%.
Compound `CCOc1ccc(Cl)c(C(=O)NCCC(=O)Nc2ccncc2)n1` has an INHIBITION of 39.54%.
In the case of `COc1cccc(C(=O)N2CCOCC2CN(C)C)c1OC` (stereo not drawn), the INHIBITION is reported as 31.55%.
In the case of `CC(=O)N1CCCC(c2ccnc(Nc3cnccn3)n2)C1` (stereo not drawn), the INHIBITION is reported as -39.95%.
`CCS(=O)(=O)N1CC[C@H]2C(=O)N(Cc3cccnc3)CCO[C@H]2C1` gave an INHIBITION of 58.52%.
Compound `Cc1nnc(NC(=O)CN2CCc3c(nc(C(C)C)n3C)C2)s1` has an INHIBITION of 22.63%.
For `CNc1cc(C2CCCN2C(=O)c2ccc(=O)[nH]n2)ccn1` (stereo not drawn), the INHIBITION was 51.88%.
For `CN(Cc1cc(F)ccc1F)CC(C)(CO)CO`, the INHIBITION was 50.59%.
With `CC1N(C)C(=O)COC12CCN(C(=O)Cc1ccsc1)CC2` (stereo not drawn) the INHIBITION was 2.18%.
With `CC(C)OC(=O)CC(NC(=O)CCn1cccn1)c1ccccc1` (stereo not drawn) the INHIBITION was 67.28%.
With `CC(CO)NC(=O)Nc1ccc(COC2CCCC2)cc1` (stereo not drawn) the INHIBITION was 31.97%.
For `COCCN1CCc2cc(C(=O)NC(C)C)c(NCC(C)C)nc2CC1`, the INHIBITION was 42.15%.
Work on `CC(C)Cc1noc(-c2ccc(NCc3noc(C(C)C)n3)nc2)n1` yielded an INHIBITION of 42.17%.
`O=C(c1ccc(Cl)o1)N1CCCC(c2cc(C(F)(F)F)[nH]n2)C1` (stereo not drawn) gave an INHIBITION of -102.06%.
Compound `O=C(CC1CCC1)N1CCCC(CO)(CC2CC2)C1` (stereo not drawn) has an INHIBITION of -12.89%.
`O=C1CCCN1Cc1ncn2c1CN(C(=O)c1cccc(F)c1)CCC2` showed an INHIBITION of 21.33%.
With `Cc1cc(NC(=O)CN2CCCCC2Cn2nc(C)nc2C)on1` (stereo not drawn) the INHIBITION was 27.5%.
`Nc1ncccc1CN1C[C@@H](C(=O)O)[C@H](c2cccc(F)c2)C1` was tested, and the INHIBITION was 1.22%.
`CCS(=O)(=O)N1CCC2(CC1)CN(CC1CCOC1)c1ccccc12` (stereo not drawn) showed an INHIBITION of 17.89%.
With `COc1ccc(OC2CCN(C(=O)CCc3n[nH]c(N)n3)CC2)cc1` the INHIBITION was -88.55%.
For `Cc1nc(CN(C)CC2CCCN(CCc3ccc(Cl)cc3)C2)no1` (stereo not drawn), the INHIBITION was -7.76%.
`COc1ccccc1CCN1CCCC(CN(C)Cc2ccc(C)o2)C1` (stereo not drawn) showed an INHIBITION of -4.64%.
`Cc1nc[nH]c1CN(C)CC1CCCN(CCc2ccc(Cl)cc2)C1` (stereo not drawn) was tested, and the INHIBITION was -9.17%.
Compound `Cc1noc(CN(C)CC2CCCN(CCc3ccc(Cl)cc3)C2)n1` (stereo not drawn) has an INHIBITION of 35.26%.
With `COc1ccc(CCN2CCCC(CN(C)Cc3[nH]cnc3C)C2)cc1` (stereo not drawn) the INHIBITION was 52.31%.
`COc1ccc(CCN2CCCC(CN(C)Cc3ccc(C)o3)C2)cc1` (stereo not drawn) was tested, and the INHIBITION was 54.59%.
In the case of `CN(Cc1ncc[nH]1)CC(c1cccs1)N1CCOCC1` (stereo not drawn), the INHIBITION is reported as 62.46%.
In the case of `CN(Cc1ccncc1)CC(c1cccs1)N1CCOCC1` (stereo not drawn), the INHIBITION is reported as -10.66%.
In the case of `Cc1noc(CN(C)CC(c2cccs2)N2CCOCC2)n1` (stereo not drawn), the INHIBITION is reported as 28.88%.
`Cc1cc(C(F)(F)F)c2c(=O)n(Cc3cc(C)on3)n(C)c2n1` gave an INHIBITION of 1.36%.
